Among the data in PubChem BioAssay (NCATS) are Potency values, retold here.

A short description of test [1]: Primary qHTS for small molecule stabilizers of the endoplasmic reticulum resident proteome: Secreted ER Calcium Modulated Protein (SERCaMP) assay (AID 1508630). To be noted: SH-SY5Y GLuc-SERCaMP (Gaussia luciferase released on ER calcium loss) secretion, thapsigargin, luminescence; series mostly up to 38.4 µM. Put shortly:
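The SH-SY5Y reporter protocol was run at 3 concentrations up to 38.3 uM (primary) or 11 concentrations (follow-up): 16 h compound, 100 nM thapsigargin for 4 h, then extracellular luciferase luminescence.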

In test [2] the target is Cytochrome P450 2D6 (Homo sapiens) (UniProt P10635). Briefly: Cytochrome P450 family 2 subfamily D member 6 (CYP2D6) small molecule antagonists: luciferase biochemical (cell-free) qHTS assay (AID 1645840; active = well fitted curve in the direction sought with a large enough effect in the repeat runs; an effect the other way counts as inactive or inconclusive; also: nearly all actives have a fitted effect of over 55% in size; also: potency is read from the fitted curve at half-maximal effect). To be noted: P450-Glo CYP2D6 enzyme, luciferin luminescence, 1 h; series mostly up to 57.4 µM. An outline of the steps:
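P450-Glo CYP2D6 system: proluciferin substrate converted by enzyme to luciferin, read by luminescence proportional to activity. Enzyme-substrate mix with compound 10 min at room temperature, then NADPH regeneration 1 h before detection reagent.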

In test [3] the target is Cytochrome P450 2C9 (Homo sapiens) (UniProt P11712). Briefly: Cytochrome P450 family 2 subfamily C member 9 (CYP2C9) small molecule antagonists: luciferase biochemical (cell-free) qHTS assay (AID 1645842; active = well fitted curve in the direction sought with a large enough effect in the repeat runs; an effect the other way counts as inactive or inconclusive; also: nearly all actives have a fitted effect of over 55% in size; also: potency is read from the fitted curve at half-maximal effect). To be noted: P450-Glo CYP2C9 enzyme assay, luciferin luminescence; series mostly up to 57.4 µM. An outline of the steps: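 P450-Glo CYP2C9 system: proluciferin substrate with enzyme in mix containing 0.4% BSA, 10 min at room temperature, then NADPH regeneration solution added and incubated 1 h at 37C. Detection reagent stopped reaction; luminescence read after 20 min as RLU.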
Cytochrome P450 2C9 (Homo sapiens), sequence (P11712 whole entry, looked up): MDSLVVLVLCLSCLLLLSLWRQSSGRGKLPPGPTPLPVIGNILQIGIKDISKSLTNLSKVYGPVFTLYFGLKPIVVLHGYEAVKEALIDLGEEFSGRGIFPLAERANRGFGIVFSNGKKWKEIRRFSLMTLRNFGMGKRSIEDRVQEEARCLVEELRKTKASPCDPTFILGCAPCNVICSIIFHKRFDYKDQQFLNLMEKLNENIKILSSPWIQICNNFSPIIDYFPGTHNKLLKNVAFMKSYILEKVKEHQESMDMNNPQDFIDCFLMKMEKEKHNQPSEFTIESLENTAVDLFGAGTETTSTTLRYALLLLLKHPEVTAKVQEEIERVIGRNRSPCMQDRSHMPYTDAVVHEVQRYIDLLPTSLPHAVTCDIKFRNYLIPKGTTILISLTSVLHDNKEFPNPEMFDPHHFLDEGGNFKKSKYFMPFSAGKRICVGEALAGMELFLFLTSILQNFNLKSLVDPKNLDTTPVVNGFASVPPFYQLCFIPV

A short description of test [4]: A High-Content qHTS Against Drug Library for the Identification of Small Molecules that Inhibit DYT1 Early Onset Primary Dystonia-Associated Cell Pathology (AID 1645839; calls by dose curve). To be noted: HEK293 Flp-In EGFP-delE TorsinA, punctate imaging, 48 h; series mostly up to 46.1 µM. An outline of the steps:
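Cells were seeded and left for 24 h, then dosed with compound alongside tetracycline induction of mutant EGFP-TorsinA. They were incubated for 48 h, fixed in 4% paraformaldehyde, permeabilized and imaged for mislocalization (%pathology) and cell count.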

The target in test [5] is N-terminal Xaa-Pro-Lys N-methyltransferase 1 (Homo sapiens) (UniProt Q9BV86). Briefly: Confirmatory qHTS for Inhibitors of N-terminal methyltransferase 1 (NTMT1): MTaseGlo Assay (AID 1645874). Also: potency is read from the fitted curve at half-maximal effect; nearly all actives have a fitted effect of over 65% in size. To be noted: NTMT1 enzyme, MTase-Glo SAH luminescence. An outline of the steps:
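MTase-Glo luminescence measured SAH formed by 125 nM NTMT1 from 100 uM SAM and 1 uM SPKRIA peptide over 30 min at room temperature, following 15 min compound preincubation. Percent inhibition against no-enzyme and DMSO controls gave 4-parameter Hill fits.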

Test [6] has as its target Papain (Carica papaya) (UniProt P00784). Description: Primary qHTS assay for inhibitors of the protease papain (AID 1645873).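 Also: papain turnover of Z-FR-AMC read as the AMC fluorescence gain over 10 min.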 To be noted: papain Z-FR-AMC cleavage, AMC fluorescence; series mostly up to 49.8 µM.

Several values for one entry are separate records, joined by “and”; a condition that tells them apart may be missing. Equal values may be shown once. Records with an inconclusive call do not appear. Activity calls are given as the source filed them. Unless noted, calls follow the shape of the dose curve; as a rule, active = well fitted curve in the direction sought with a large enough effect; inconclusive = small, poorly fitted or top-dose-only effect, or another doubt; inactive = no such curve, though single readings can be large; an effect the other way counts as inactive or inconclusive.

Cytochrome P450 2D6 (Homo sapiens), sequence (P10635 whole entry, looked up): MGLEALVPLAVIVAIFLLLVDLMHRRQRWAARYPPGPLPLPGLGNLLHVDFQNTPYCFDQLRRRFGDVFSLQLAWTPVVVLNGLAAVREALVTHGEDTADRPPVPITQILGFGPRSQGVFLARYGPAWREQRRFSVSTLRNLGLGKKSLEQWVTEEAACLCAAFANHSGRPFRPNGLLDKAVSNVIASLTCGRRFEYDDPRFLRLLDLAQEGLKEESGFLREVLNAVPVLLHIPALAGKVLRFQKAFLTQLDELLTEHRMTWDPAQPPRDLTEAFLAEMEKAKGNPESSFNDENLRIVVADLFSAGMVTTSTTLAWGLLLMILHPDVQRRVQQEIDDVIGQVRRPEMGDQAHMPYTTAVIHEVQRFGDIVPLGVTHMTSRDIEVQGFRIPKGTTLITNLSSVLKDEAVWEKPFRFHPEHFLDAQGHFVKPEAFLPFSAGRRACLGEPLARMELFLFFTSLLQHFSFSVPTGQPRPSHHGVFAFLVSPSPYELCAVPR
Papain (Carica papaya), sequence (P00784 whole entry, looked up): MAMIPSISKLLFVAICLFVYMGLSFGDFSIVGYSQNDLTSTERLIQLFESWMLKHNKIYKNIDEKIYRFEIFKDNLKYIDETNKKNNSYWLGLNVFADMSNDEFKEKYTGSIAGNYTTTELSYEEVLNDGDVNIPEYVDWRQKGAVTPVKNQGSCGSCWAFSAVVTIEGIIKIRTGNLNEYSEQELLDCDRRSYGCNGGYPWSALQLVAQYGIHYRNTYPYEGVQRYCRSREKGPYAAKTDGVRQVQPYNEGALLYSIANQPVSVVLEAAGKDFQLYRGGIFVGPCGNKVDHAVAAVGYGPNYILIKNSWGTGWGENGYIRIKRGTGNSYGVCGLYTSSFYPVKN
N-terminal Xaa-Pro-Lys N-methyltransferase 1 (Homo sapiens), sequence (Q9BV86 whole entry, looked up): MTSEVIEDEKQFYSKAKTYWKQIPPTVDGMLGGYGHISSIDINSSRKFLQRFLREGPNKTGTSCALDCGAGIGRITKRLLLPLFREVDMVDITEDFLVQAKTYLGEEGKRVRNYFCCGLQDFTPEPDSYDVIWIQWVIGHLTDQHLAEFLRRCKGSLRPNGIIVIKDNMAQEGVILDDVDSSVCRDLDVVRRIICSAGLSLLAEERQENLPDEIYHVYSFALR

On to `COC(=O)Nc1nc2ccc(C(=O)C3CC3)cc2[nH]1`, for which the Potency result in test [1], in test [2] and in test [3] was “inactive” throughout.
As to `O=C(CCN1CCN(CCO)CC1)N1c2ccccc2Sc2ccc(C(F)(F)F)cc21`, the Potency entry in test [1], in test [4], in test [2] and in test [3] was “inactive” in each case.
Consider `Cc1ccc(O)c(-n2nc3ccccc3n2)c1`, for which the Potency entry in test [1] and in test [4] was “inactive” throughout. In addition, the Potency in test [3] was 4.36 µM (active).
As for `Clc1ccccc1-c1nc(-c2ccncc2)no1`, the Potency entry in test [1] and in test [4] was “inactive” in each case. For the same compound, the Potency in test [2] was 3.47 µM (active); in test [3] it was 5.49 µM (active); in test [5], 25.1 µM (active).
`O=C(OCc1ccccc1)c1ccccc1`: the Potency result in test [1], in test [4], in test [2] and in test [3] was “inactive” in each case.
For the compound `CN(C)[C@@H]1C(=O)C(C(=O)NCN2CCCC2)=C(O)[C@@]2(O)C(=O)C3=C(O)c4c(O)cccc4[C@@](C)(O)C3C[C@@H]12` (stereo partly specified), the Potency result in test [1], in test [4] and in test [3] was “inactive” throughout.
Turning to `COc1ccc(-c2cc(=S)ss2)cc1`, the Potency entry in test [1] and in test [4] was “inactive” throughout. In addition, the Potency in test [3] was 11 µM (active).
In the case of `C[N+]1(C)[C@@H]2CC(OC(=O)[C@H](CO)c3ccccc3)C[C@H]1[C@@H]1O[C@@H]12` (stereo partly specified), the Potency entry in test [1], in test [4] and in test [2] was “inactive” throughout.
In the case of `CN1CCN(c2cc3c(nn2)Oc2ccccc2N3C)CC1`, the Potency entry in test [1], in test [4], in test [2] and in test [3] was “inactive” in each case.
For `c1ccc2sc(SN3CCOCC3)nc2c1`, the Potency result in test [1], in test [4] and in test [2] was “inactive” each time. In addition, the Potency in test [3] was 10.7 µM (active) and 15.5 µM (active).
`Nc1cc(-c2ccncc2)c[nH]c1=O`: the Potency result in test [1] and in test [4] was “inactive” throughout. Also, the results for the Potency in test [2] and in test [3] were 12.3 µM (active) and 11 µM (active), respectively.
As for `COC(=O)C1=C(C)NC(C)=C(C(=O)OCC(C)=O)C1c1ccccc1[N+](=O)[O-]` (stereo unspecified), the Potency result in test [1] and in test [4] was “inactive” each time. In addition, in test [3], the Potency is 8.71 µM (active).
For `CC(N)C(=O)OC(C)(C)Cc1ccc(Cl)cc1` (stereo unspecified), the Potency entry in test [1], in test [4] and in test [6] was “inactive” throughout. The Potency in test [2] and in test [3] was 12.3 µM (active) in each case.
For the compound `NC[C@@H]1O[C@H](C23CC4CC(CC(C4)C2)C3)Cc2c1ccc(O)c2O`, the Potency entry in test [1] and in test [6] was “inactive” in each case.
`NC[C@H]1O[C@@H](n2cnc3c(N)ncnc32)[C@H](O)[C@@H]1O`: the Potency entry in test [1] and in test [6] was “inactive” in each case.
For `CNc1ncnc2c1ncn2[C@@H]1O[C@H](CO)[C@@H](O)[C@H]1O`, the Potency result in test [1] and in test [6] was “inactive” throughout.
Consider `CC[C@@H](C)[C@H]1O[C@]2(CC[C@H]1C)C[C@@H]1C[C@@H](CC=C(C)[C@@H](O[C@H]3C[C@H](OC)[C@@H](O[C@H]4C[C@H](OC)[C@@H](O)[C@H](C)O4)[C@H](C)O3)[C@@H](C)C=CC=C3CO[C@@H]4[C@H](O)C(C)=C[C@@H](C(=O)O1)[C@]34O)O2`, for which the Potency result in test [1] and in test [6] was “inactive” throughout.
